# High-throughput results (PubChem BioAssay)
# CD11b adhes enh – enhancers of CD11b/CD18 adhesion to fibrinogen, primary screen, K562 cells, luminescence; AID 1499, 2009; activation, % at 10 µM; ATPlite luminescence; 0.07% of 93,000 active;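 active = 10 µM primary screen giving 50% or more activity, confirmed by 40% or more on retest at that dose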
# Target sequence (P05107 whole entry, looked up, other chains not shown): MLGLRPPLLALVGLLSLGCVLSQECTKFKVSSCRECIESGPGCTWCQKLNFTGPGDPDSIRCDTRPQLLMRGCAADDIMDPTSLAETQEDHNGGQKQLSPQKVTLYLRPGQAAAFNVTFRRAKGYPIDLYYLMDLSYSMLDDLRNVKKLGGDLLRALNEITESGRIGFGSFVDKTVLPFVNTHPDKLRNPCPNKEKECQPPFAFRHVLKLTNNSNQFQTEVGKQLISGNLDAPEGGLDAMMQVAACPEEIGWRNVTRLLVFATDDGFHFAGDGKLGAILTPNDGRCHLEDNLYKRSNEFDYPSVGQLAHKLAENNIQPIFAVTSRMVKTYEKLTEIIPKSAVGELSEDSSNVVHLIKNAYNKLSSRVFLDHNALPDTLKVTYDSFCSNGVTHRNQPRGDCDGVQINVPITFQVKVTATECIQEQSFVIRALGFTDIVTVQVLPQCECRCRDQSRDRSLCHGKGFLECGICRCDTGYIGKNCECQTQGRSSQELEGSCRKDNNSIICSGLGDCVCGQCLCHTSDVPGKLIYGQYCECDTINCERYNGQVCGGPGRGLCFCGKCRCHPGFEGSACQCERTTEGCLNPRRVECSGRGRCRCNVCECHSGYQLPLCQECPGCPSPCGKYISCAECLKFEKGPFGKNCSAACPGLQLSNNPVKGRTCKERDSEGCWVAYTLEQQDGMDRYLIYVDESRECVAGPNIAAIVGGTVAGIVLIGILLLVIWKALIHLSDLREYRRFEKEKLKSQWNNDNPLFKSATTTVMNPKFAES
# CYP2C9 act – human CYP2C9 activators, primary screen, biochemical, luminescence; Cytochrome P450 2C9 (Homo sapiens), P11712; recombinant CYP2C9, luciferin-H conversion; active compounds read high; factor 1 = untreated enzyme, 0 = blocked; activation factor at 5 µM; 1.4% of 96,000 active;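 active = activation factor of 2 or more for CYP2C9 at a 5 µM dose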
# CYP2C9 inh – blockers of cytochrome P450 2C9 activity – biochemical, luminescence, ADME assay, primary screen; inhibition, % at 5 µM; 20% of 96,000 active; AID 777, 2007; P11712; CYP2C9 Supersomes, luciferin-H conversion;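 active = blocking of liver enzyme CYP2C9 beyond about 50% at 5 µM, limit read from the data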
# Mac1 fbg inh – inhibitors of CD11b/CD18 adhesion to fibrinogen, primary screen, K562 cells, luminescence | Integrin beta-2 (Homo sapiens) + Integrin alpha-M (Homo sapiens), P05107+P11215 | ATPlite luminescence; Mn2+ added to activate the integrin | inhibition, % at 10 µM | 0.54% of 93,000 active | AID 1497, 2009;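 active = primary inhibition of 50% or more at 10 µM, then 40% or more on retest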
# CYP2C19 activ – human CYP2C19 activators, primary screen, biochemical, luminescence | Cytochrome P450 2C19 (Homo sapiens), P33261 | activation factor at 5 µM | 96,000 tested, under 10 active | recombinant CYP2C19, luciferin-H EGE luminescence; active compounds read high; 0 = fully inhibited enzyme, 1 = untreated enzyme;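 active = activation factor of at least 2 at 5 µM in the primary screen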
# CYP2C19 inhib – blockers of cytochrome P450 2C19 activity – biochemical, luminescence, ADME assay, primary screen. P33261. CYP2C19 Supersomes, luciferin-H EGE luminescence, 30 min. inhibition, % at 5 µM. 21% of 96,000 active. AID 778, 2007;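 active = CYP2C19 inhibition above a set limit at 5 µM in the primary screen, cut at about 50% in these data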
# Numbers stand for hits; . = inactive; / = no result given. Only some compounds are listed: those with a hit (about 28% of all), similar ones and a draw of the others.
SMILES,CD11b adhes enh,CYP2C9 act,CYP2C9 inh,Mac1 fbg inh,CYP2C19 activ,CYP2C19 inhib
COc1cc(/C=N/NC(=O)Cn2nc([N+](=O)[O-])cc2C)cc(Br)c1OCc1ccccc1,.,.,74,.,.,59
CCC(C)(C)NC(=O)CN(C(=O)CCC(=O)Nc1ccccn1)c1ccc(F)c(Cl)c1,.,.,75,.,.,85
CCc1ccc(N/C(SCc2cccc(F)c2)=C(/C#N)C(=O)NCc2ccco2)cc1,/,.,68.2,/,.,54.7
Cc1ccc(S(=O)(=O)NC(=O)c2cccn2C)cc1,.,.,.,.,.,.
COc1ccc(-c2nnc3n(CCc4ccccc4)c(=O)c4ccccc4n23)cc1OC,.,/,/,.,/,/
CCOCCCNC(=O)Cn1cc2c(n1)CCCCC2,.,.,.,.,.,.
CCC1Oc2ccccc2N(CC(=O)NCCCN2CCCCC2CC)C1=O (stereo unspecified),.,.,.,.,.,.
Cc1ccc(C)c(-c2cc(C(=O)Nc3nccs3)c3ccccc3n2)c1,.,.,.,.,.,.
S=C(NCc1cccnc1)Nc1cccc(Cl)c1,/,.,66,/,.,73
CC(C)(C)c1nnc2sc(SCC(=O)N3CCCc4ccccc43)nn2c1=O,.,.,.,.,.,71
COc1ccc(Nc2ncnc3c2cnn3Cc2ccccc2)cc1,.,.,.,.,.,55
Cc1cccc(OCC(=O)N2CCC(c3ccccc3)C2)c1 (stereo unspecified),.,.,.,.,.,.
Nn1c(Nc2ccccc2)nc2sc3c(c2c1=O)CCC3,.,.,98,.,.,75
CCOC(=O)C1=c2s/c(=C\c3cccnc3)c(=O)n2C(N)=C(C(=O)OC)C1c1cccnc1 (stereo unspecified),.,.,88,.,.,90
Cc1cccc(N(CC(=O)NC2CCCC2)C(=O)CS(=O)CC(=O)Nc2ccc3c(c2)OCO3)c1 (stereo unspecified),.,.,88,.,.,.
CCN=C1Sc2nc3ccc(OCC)cc3cc2CN1CCOC,.,.,96,.,.,91
Cc1cccc(C)c1-n1c(C)cc(/C=N/NC(N)=S)c1C,.,.,93,.,.,91
CN(Cc1cccs1)C(=O)COc1ccc(-c2nnco2)cc1,.,.,.,.,.,74.7
Cn1nc(C(F)(F)F)c(C(=O)Nc2ccc(F)cc2F)c1Sc1cccc(C(F)(F)F)c1,/,.,60,/,.,87
COc1ccc(OC)c(S(=O)(=O)Nc2ccc(O)c(Sc3ncn[nH]3)c2)c1,.,.,.,.,.,80.3
Cc1ccc(CNC(=O)c2nc3nc(C)cc(C)n3n2)cc1,.,.,.,.,.,.
O=c1ccc2cc(S(=O)(=O)Nc3ccc(F)cc3)ccc2o1,.,.,.,.,.,98
CCn1cc(Br)c(C(=O)N2CCN(c3ccccc3)CC2)n1,.,2.1,.,.,.,85
CCOc1ccc(Br)cc1S(=O)(=O)Nc1ccc(Cl)c(S(=O)(=O)N(C)C)c1,.,/,/,.,/,/
COc1cc2c(cc1NS(=O)(=O)N1CCCCC1)oc1ccccc12,.,.,.,.,.,70.5
SMILES,CD11b adhes enh,CYP2C9 act,CYP2C9 inh,Mac1 fbg inh,CYP2C19 activ,CYP2C19 inhib
CCOC(=O)C(C(=O)OCC)C(C)C#CCN1CCCCC1 (stereo unspecified),.,.,.,.,.,.
Cc1cc(C(=O)NCc2ccccc2)c(=O)[nH]c1C,.,.,.,.,.,.
N#Cc1ccc(CSc2nnc(-c3ccccc3)n2Cc2ccco2)cc1,.,.,.,.,.,.
CN1/C(=C\C(=O)CSc2nncn2C)C(C)(C)c2ccccc21,.,/,/,.,/,/
CCOC(=O)c1nnc(-c2ccccc2)nc1NCc1ccccc1,/,.,.,/,.,.
CCCn1cnc2c(c1=O)c1nc3ccccc3nc1n2CCc1ccccc1,.,.,.,.,.,90
COc1ccc(CNCc2ccco2)cc1OCc1ccccc1,.,.,.,.,.,64.8
COc1ccc(CN2C(=O)c3ccccc3C(/C=N/OCc3ccc(Cl)cc3)C2=O)cc1 (stereo unspecified),/,.,78,/,.,.
COC(=O)c1ccccc1NS(=O)(=O)c1cn(C)c(=O)n(C)c1=O,.,.,.,.,.,.
Cc1n[nH]c(C)c1S(=O)(=O)N(CC(=O)N1CCc2ccccc21)c1ccc(C(C)C)cc1,.,.,58,.,.,.
CCn1cnc2cc(NCc3ccc(C)cc3)ccc21,.,.,.,.,.,74.9
Cc1nn2c(N3CCN(C(=O)c4ccco4)CC3)cc(C(C)(C)C)nc2c1-c1ccccc1,/,.,57.6,/,.,.
O=C(NC1CCCC1)C1CCN(S(=O)(=O)c2cccc3cccnc23)CC1,/,3.1,.,/,.,.
CC1CCCCN1C(=O)COC(=O)c1n[nH]c2ccccc12 (stereo unspecified),.,.,.,.,.,.
Cn1c(C(=O)N2CCOCC2)cnc1Sc1ncc(C(F)(F)F)cc1Cl,.,.,.,.,.,.
CCc1cc(/C(Cc2ccccn2)=N\O)c(O)cc1O,.,.,62,.,.,.
Cc1ccc(NS(=O)(=O)c2cc(C(=O)N3CCOCC3)ccc2C)cc1,.,.,.,.,.,.
Cc1cc(C)cc(Nc2cc(C)nc3nc(C)nn23)c1,.,.,.,.,.,.
COC(=O)C1C(=O)c2c([nH]c(C(=O)OCCOC(C)C)c2C)CC1C (stereo unspecified),.,.,59,.,.,.
CC(C)(C)C(=O)Nc1ccnc(-c2cccnc2)n1,/,.,59,/,.,83
COc1cccc(NC(=O)c2ocnc2C)c1,.,.,.,.,.,.
CC(C)Cn1cnc2c(c1=O)c1nc3ccccc3nc1n2Cc1ccc2c(c1)OCO2,.,.,50,.,.,.
Cc1cc(=O)oc(C)c1C(=O)N[C@@H]1CCCCNC1=O,.,.,.,.,.,.
O=C(C1CC1)N1CCc2cc(S(=O)(=O)N3CCOCC3)ccc21,/,.,.,/,.,.
C/C(=N\O)C(=O)OC1CC(C)CCC1C(C)C (stereo unspecified),.,.,96.4,.,.,95.7
Cc1cc2nnc(SC3CCOC3=O)n2c2ccccc12 (stereo unspecified),.,2.1,.,.,.,.
